Tb PFK inh-1 – inhibitors of T. brucei phosphofructokinase. Potency, µM (top dose mostly 57.5 µM), without a hit: at the top dose activity, negative = inhibition, hits mostly inhibitors. O15648. 330,000 compounds, 0.17% hits. AID 485367. T. brucei PFK, ADP-Glo luminescence;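 also: potency is read from the fitted curve at half-maximal effect; 0% = uninhibited 1x PFK enzyme wells and -100% = no-enzyme wells; nearly all actives have a fitted effect of over 60% in size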
Target sequence (O15648 whole entry, looked up): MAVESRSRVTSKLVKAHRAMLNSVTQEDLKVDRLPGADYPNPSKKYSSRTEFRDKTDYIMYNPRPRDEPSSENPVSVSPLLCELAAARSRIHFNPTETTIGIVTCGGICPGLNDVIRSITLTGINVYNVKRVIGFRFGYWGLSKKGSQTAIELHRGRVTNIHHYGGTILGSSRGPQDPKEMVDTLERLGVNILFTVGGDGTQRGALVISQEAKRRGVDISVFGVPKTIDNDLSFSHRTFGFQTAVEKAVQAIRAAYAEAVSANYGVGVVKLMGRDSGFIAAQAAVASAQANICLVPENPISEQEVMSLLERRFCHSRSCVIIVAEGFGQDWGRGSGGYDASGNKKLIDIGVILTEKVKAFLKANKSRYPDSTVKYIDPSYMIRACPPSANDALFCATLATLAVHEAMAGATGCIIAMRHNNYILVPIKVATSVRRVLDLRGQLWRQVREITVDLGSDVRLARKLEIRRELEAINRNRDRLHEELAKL
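Compounds were pin-transferred as a titration series up to 57 uM into substrate buffer (0.5 mM F6P, 0.1 mM ATP, pH 8.0), then 1.25 nM PFK was added and reactions ran 45 min before ADP-Glo detection.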
PGK inhibitor – inhibitors of T. brucei phosphoglycerate kinase. PGK/GAPDH coupled, Kinase-Glo luminescence, 60 min. Potency, µM (top dose mostly 57.5 µM), without a hit: at the top dose activity change, negative = inhibition, most hits filed as inhibitors. 380,000 compounds, 0.043% hits; also: potency is read from the fitted curve at half-maximal effect; % is scaled to controls: 0 for no effect and ±100 for the full control effect; nearly all actives have a fitted effect of over 60% in size
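Recombinant glycosomal PGK reaction used 1,3-bisphosphoglycerate generated in-well by GAPDH (100nM final) in 100mM TEA pH 7.6, 5mM MgCl2, 0.01% Tween-20. After 60 minutes at room temperature, ATP was read by Kinase-Glo Plus luminescence end-point.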
PI5P4Ka inh – PI5P4K alpha (human) kinase inhibition; P48426; PI5P4Kalpha enzyme, ADP-Glo luminescence, 60 min; hits give low values; max response, %; 330,000 compounds, 1.2% hits; active = max response of -50% or lower; inconclusive = between -30% and -50%; inactive = -30% or higher; also: value at the top dose of about 77 µM; % is scaled to controls: 0 for no effect and ±100 for the full control effect
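Reactions run in 0.038 M HEPES pH 7.4, 0.28 mM EGTA, 0.1% CHAPS and 5% DMSO, with PI5P4Kalpha, substrate, compound and 5 microM ATP final, one hour at room temperature. Readout is ADP-Glo luminescence.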
PI4K2A block – inhibitors of human PI4K2A. activity change, negative = inhibition, % at 76.9 µM. Q9BTU6. 420,000 compounds, 0.13% hits. purified PI4K2A, ADP-Glo luminescence, 1 h; hits give low values; in the data active = activity change below about -50%; inconclusive = mostly about -30% to -49%;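 also: -100% = wells without enzyme as full effect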
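PI4K2A activity was measured by ADP-Glo luminescence: enzyme (4 ug/mL stock) and phosphatidylinositol (1.2 mM stock) in Tris pH 7.5/MgCl2/EGTA/Triton X-100 buffer were reacted with ATP (300 microM stock) for one hour at ambient temperature.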
Pin1 inh – human Pin1 inhibition | Q13526 | Pin1 FP peptide displacement, HiFluor488, 10 min | Potency, µM (titrated, usually from 115 µM), for inactives: top-dose activity, negative = inhibition, most hits filed as inhibitors | 390,000 compounds, 0.009% hits; active = well fitted inhibition curve with a large enough effect in the polarisation, with a control signal flat, not every such curve was filed as active; inconclusive = small, poorly fitted or top-dose-only effect, or effect the other way, or a change in a side signal; inactive = no such curve, though single readings can be large or run the other way; the % refers to the polarisation; also: potency is read from the fitted curve at half-maximal effect; % is scaled to controls: 0 for no effect and ±100 for the full control effect
Target sequence (Q13526 whole entry, looked up): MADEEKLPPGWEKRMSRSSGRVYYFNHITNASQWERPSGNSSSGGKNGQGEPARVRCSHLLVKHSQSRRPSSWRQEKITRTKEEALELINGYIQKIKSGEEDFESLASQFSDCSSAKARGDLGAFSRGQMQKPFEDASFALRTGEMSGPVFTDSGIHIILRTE
TbPFK ATP – orthogonal confirmation of T. brucei phosphofructokinase inhibitors | AID 504636 | 1,100 compounds, 47% hits | Potency, µM (doses to about 57.5 µM), inactives show top-dose inhibition | Tb PFK enzyme, ATP depletion, Kinase-Glo Plus luminescence | shares compounds with Tb PFK inh-1; calls by dose curve; also: potency is read from the fitted curve at half-maximal effect; nearly all actives have a fitted effect of over 60% in size
Tb PFK inh-2 – validation of T. brucei phosphofructokinase inhibitors; Potency, µM (highest dose often 57.5 µM), without a hit: at the top dose activity change, negative = inhibition, hits mostly inhibitors; shares compounds with Tb PFK inh-1; 1,100 compounds, 41% hits; purified T. brucei PFK, ADP-Glo luminescence, 45 min;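 also: potency is read from the fitted curve at half-maximal effect; plate controls were full PFK enzyme control for no effect and no enzyme control for full effect; nearly all actives have a fitted effect of over 60% in size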
* marks the source's active call; other numbers are inactive results; i = inactive; ? = inconclusive; . = no result shown; [ ] = another dose, or the depositor's remark. Shown is part of a subset that was picked to be rich in hits. Unless noted, calls follow the shape of the dose curve; as a rule, active = well fitted curve in the direction sought with a large enough effect; inconclusive = small, poorly fitted or top-dose-only effect, or another doubt; inactive = no such curve, though single readings can be large; an effect the other way counts as inactive or inconclusive.

SMILES | Tb PFK inh-1 | PGK inhibitor | PI5P4Ka inh | PI4K2A block | Pin1 inh | TbPFK ATP | Tb PFK inh-2
O=C1Nc2cc(Cl)c(Cl)cc2N(O)N1c1ccc(Cl)c(Cl)c1 | 13µM* | -7%[11.5 µM] | . | 0 | 6% | 11% | -15%
CCC(=NCCO)c1c(O)n(C2CCCCC2)c(=O)[nH]c1=O | -1% | 8% | -4 | -13 | 7% | . | .
COC(=O)C1CCN(C(=O)COC(=O)c2cc(-c3ccccc3)nc3ccc(OC)cc23)CC1 | ? | -10% | -25 | -7 | 56% | ? | ?
S=C1CN=C(c2ccccc2Cl)c2cc(Cl)ccc2N1 | -1% | 2% | 1 | 3 | -2% | . | .
O=C(OCc1ccc(Cl)c(Cl)c1)c1ccc[nH]1 | ? | -2% | 20 | 2 | 1% | 24µM* | 21µM*
COC(=O)c1ccc(NC(=O)c2cccn(Cc3ccccc3C)c2=O)cc1 | . | -8% | . | -3 | -6% | . | .
CCC1(CCCC(=O)c2ccc(F)cc2)C(=O)NC(=S)NC1=O | 0% | -6% | 3 | -2 | 1% | . | .
C=C(C)C(=O)Nc1cccc(C2=NOC3(C2)C[C@@H](C(N)=O)N(C(=O)/C(C)=C/C)C3)c1 (stereo partly drawn) | 3.4µM* | ? | ? | -26 | . | 0.19µM* | 0.17µM*
OC(O)C(Cl)(Cl)Cl | . | . | . | 0 | . | . | .
CC(=O)c1cccc(NC(=O)CSc2ncc3c(n2)-c2cc(Cl)ccc2N(Cc2ccccc2)S3(=O)=O)c1 | . | -9% | . | -1 | 45% | . | .
O=Cc1cccc(OC(=O)/C=C/c2ccco2)c1 | 24µM* | ? | -98* | -12 | . | 6.7µM* | 12µM*
CN(C)CCn1nnnc1SCC1=C(C(=O)O)N2C(=O)[C@@H](NC(=O)Cc3csc(N)n3)[C@H]2SC1 | 12µM* | -6% | -3 | ? | ? | 6% | -7%
C=CCn1c(O)c(C(CC)=NCc2cccnc2)c(=O)[nH]c1=O | -2% | -5% | 0 | 12 | ? | . | .
CN(C)C=Nc1ccc(Cl)c(Cl)c1 | 27µM* | 4% | 8 | 2 | -2% | 12% | -8%
O=[N+]([O-])c1ccc(CNCCc2ccccc2)cc1 | 0% | -4% | 21 | -3 | -4% | . | .
COc1ccc(CN2CCN(C(=O)COc3ccccc3)CC2)c(OC)c1 | . | -12% | . | -11 | -6% | . | .
NC[C@H](O)c1ccc(O)c(O)c1 | 2.1µM* | -4% | 0 | ? | ? | 17% | -20%
COc1ccc(C2/C=C\CN(C(=O)Oc3ccc(C(F)(F)F)cc3)CC(=O)N2Cc2ccc(F)cc2)cc1 (stereo not drawn) | 3% | 1% | 9 | -3 | ? | . | .
O=C(COC(=O)c1ccc(Cl)c(S(=O)(=O)N2CCOCC2)c1)Nc1ccc2[nH]c(=O)[nH]c2c1 | ? | 1% | 2 | 7 | ? | ? | ?
O=C(N[C@H]1N=C(c2ccccc2F)c2cccc3c2N(CC3)C1=O)c1cc2ccccc2[nH]1 | . | . | . | -3 | . | . | .
O=C(COc1ccccc1Cl)N1CCN(CCc2ccncc2)CC1 | . | -4% | . | -6 | 8% | . | .
FC(F)(F)c1cccc(NC(=S)Nc2ccc(Cl)c(Cl)c2)c1 | 9.5µM* | -1% | 12 | 11 | ? | ? | ?
COc1ccc(C)cc1-n1nnnc1SCC(=O)NC(=O)NCc1ccco1 | 11µM* | -20% | . | -10 | ? | 10% | -11%
CCOc1ccccc1NC(=O)c1cccn(Cc2ccccc2C)c1=O | . | 2% | . | -3 | 4% | . | .
O=C(Cc1ccc(Cl)cc1)N/N=C/c1cccc(O)c1 | 9.5µM* | i | -9 | 4 | -6% | 11µM* | 12µM*
SMILES | Tb PFK inh-1 | PGK inhibitor | PI5P4Ka inh | PI4K2A block | Pin1 inh | TbPFK ATP | Tb PFK inh-2
O=c1c2cc(F)ccc2sn1-c1ccccc1 | 6.7µM* | 1% | -85* | -12 | 1% | ? | ?
O=C(Nc1ccc2c(c1)OCO2)c1cccn(Cc2ccc(F)cc2)c1=O | . | 2% | . | -2 | -4% | . | .
Nc1ccccc1SSc1ccccc1N | ? | -5% | -21 | ? | 7% | 8.5µM* | 13µM*
Cc1ccc(N/C=C(\C2OC(=O)c3ccccc32)[N+](=O)[O-])c(C)c1 (stereo not drawn) | ? | i | 13 | -5 | . | 1% | 0%
Cc1ccc2scc(N3CCN(C)CC3)c(=O)c2c1 | . | i | . | -7 | 23% | . | .
N=c1ccn(Cc2ccc(Cl)cc2)cc1 | 11µM* | -5% | 2 | -6 | 1% | ? | ?
CC1=NN(c2ccccc2)C(=O)C1/C=C1\C(=O)NC(=O)N(c2cc(C)cc(C)c2)C1=O (stereo not drawn) | 8% | 1% | -10 | -27 | 21% | . | .
COc1ccc(Nc2cc(C)c3cc(NC(=O)c4ccccc4Cl)ccc3n2)cc1 | . | 0% | . | 4 | ? | . | .
O=C(O)COc1ccccc1C=NNc1ccc([N+](=O)[O-])cc1S(=O)(=O)Nc1ccc(Cl)cc1 | 19µM* | -10% | ? | 7 | ? | 30µM* | ?
CCC(C)c1ccc(N2C(=O)NC(=O)/C(=C/c3cccn3CCOc3ccc(C)cc3)C2=O)cc1 (stereo not drawn) | -4% | 5% | -58* | -3 | ? | . | .
COc1ccc(C)cc1NC(=O)c1ccc2c(SCC(=O)O)c3c(nc2c1)CCCC3 | ? | -7% | -3 | 0 | 2% | -30% | ?
O=C(COC(=O)Cc1ccccc1)Nc1ncc(Cl)cc1Cl | -2% | -7% | 3 | -9 | -13% | . | .
O=c1c(C2CC(c3ccc(-c4ccc(Br)cc4)cc3)Cc3ccccc32)c(O)sc2ccccc12 (stereo not drawn) | . | . | . | -7 | . | . | .
COc1ccccc1-c1nn2c(=O)cc(CN3CCN(C(=O)COc4ccccc4Cl)CC3)nc2s1 | . | 9% | . | -3 | 0% | . | .
O=C(Nc1nc2c(Cl)cccc2s1)c1ccc(S(=O)(=O)N2CCc3ccccc32)cc1 | . | i | . | -3 | 38% | . | .
O=C(NNc1ccc([N+](=O)[O-])cc1)Nc1ccccc1 | ? | -10% | 1 | -2 | -1% | 19µM* | ?
CC1(c2ccc(Cl)cc2Cl)NC(=O)N(CC(=O)Nc2ccc3[nH]c(=O)[nH]c3c2)C1=O (stereo not drawn) | ? | -8% | 4 | -6 | ? | ? | ?
O=C(O)c1ccc(/C=C/c2nc3ccccc3c(=O)n2-c2ccc(Br)cc2)cc1 | 5% | -7% | -3 | 6 | 0% | . | .
O=[N+]([O-])c1ccc(CNc2cccc(F)c2)s1 | 13µM* | -4% | -2 | 1 | 4% | 5.4µM* | 13µM*
N#C/C(C(=O)Nc1ccc(Cl)cc1)=C(/S)Nc1ccccc1 | 9.5µM* | -5% | -87* | -2 | -9% | 15µM* | ?
C=CCN1C(=O)N/C(=C/c2ccc(C)o2)C1=O | 17µM* | . | -14 | -5 | -8% | 17µM* | ?
CN(C)c1ccc(/C=N/NC(=O)c2ccnn2C)cc1 | ? | 9% | -19 | ? | -3% | -15% | -12%
O=C1OC(c2cccs2)=N/C1=C/c1ccc(-c2cccc(C(=O)O)c2)o1 | ? | -22% | -70* | -7 | . | ? | ?

Source: PubChem (National Center for Advancing Translational Sciences (NCATS))
